FLuc modulator: inhibits or activates purified firefly luciferase, miR-21 counter-screen; P08659; purified FLuc, Km substrates, luminescence inhibition; Potency, µM (titrated, usually from 57.5 µM), most hits filed as inhibitors; hit rate 6.9% among 360,000; further: nearly all actives have a fitted effect of over 55% in size
Target sequence (P08659 whole entry, looked up): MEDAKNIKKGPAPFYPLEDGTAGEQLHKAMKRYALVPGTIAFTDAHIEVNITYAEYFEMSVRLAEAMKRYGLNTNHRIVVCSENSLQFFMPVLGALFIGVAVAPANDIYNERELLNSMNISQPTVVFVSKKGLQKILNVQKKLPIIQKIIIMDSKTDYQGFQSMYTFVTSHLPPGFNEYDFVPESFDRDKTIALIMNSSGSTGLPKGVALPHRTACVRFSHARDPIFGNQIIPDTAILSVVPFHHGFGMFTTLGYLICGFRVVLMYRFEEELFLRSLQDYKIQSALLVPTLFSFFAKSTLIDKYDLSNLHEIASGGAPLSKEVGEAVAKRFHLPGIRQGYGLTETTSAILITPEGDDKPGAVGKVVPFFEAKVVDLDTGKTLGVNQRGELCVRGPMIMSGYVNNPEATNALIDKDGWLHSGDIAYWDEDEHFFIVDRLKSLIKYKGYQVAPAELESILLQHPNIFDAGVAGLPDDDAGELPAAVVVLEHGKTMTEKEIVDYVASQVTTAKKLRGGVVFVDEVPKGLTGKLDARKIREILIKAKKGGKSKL
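Purified P. pyralis luciferase (10nM final) with 10uM D-luciferin and 10uM ATP (Km levels) in 50mM Tris acetate pH 7.5, 10mM Mg acetate, 0.01% Tween-20, 0.05% BSA; qHTS 6-point titration, ~60 µM downward; luminescence read.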
SMN2 splice enh: enhancers of SMN2 splice variant expression; hit rate 2.8% among 210,000; AID 1458; Potency, µM (highest dose often 46.1 µM), most hits filed as activators; HEK293 SMN2-luciferase splicing reporter, luminescence, 30-36 h; further: nearly all actives have a fitted effect of over 55% in size
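HEK293 cells carry an SMN2 minigene-luciferase reporter in which exon 7 inclusion puts luciferase in frame. Cells were seeded at 2000 cells/well, attached for 10-12 hours, then exposed to compounds for 30-36 hours at 37C before ONE-Glo luminescence.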
Rab9 promoter act: activators of Rab9 promoter. Huh7 Rab9 promoter-luciferase reporter, luminescence, 24 h. AID 485297. hit rate 2.8% among 320,000. Potency, µM (doses to about 9.22 µM), actives largely listed as activators; further: nearly all actives have a fitted effect of over 60% in size
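Huh7 cells stably carrying a Rab9 promoter-luciferase reporter, 1500 cells per well in OP-MEM I with 10% FBS, treated with compound 24 hours at 37C. Luciferase activity read by luminescence after 10 minutes with Amplite reagent.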
ELG1 genotoxic: genotoxicity induction in ELG1-luciferase HEK293T cells. hit rate 1.3% among 330,000. AID 504466. Potency, µM (doses to about 46 µM), hits mostly activators. HEK293T ELG1-luciferase reporter, luminescence, 16 h; further: nearly all actives have a fitted effect of over 60% in size
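Cells (2,000/well) expressing the ELG1-luciferase fusion are dosed by pin tool and kept 16 hr at 37 °C, 5% CO2. Signal comes from ONE-Glo luciferase reagent after 30 min at room temperature.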
NPC1 prom act: activates the NPC1 promoter; Huh7 NPC1 promoter luciferase reporter, 24 h; Potency, µM (titrated, usually from 9.22 µM), usual class: activators; hit rate 2.4% among 320,000; further: nearly all actives have a fitted effect of over 60% in size
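NPC1 promoter–luciferase Huh7 cells; 24 h compound; luminescence.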
Hits are given with their value; . = inactive; ? = inconclusive; / = not tested or not shown; [ ] = dose if it differs, or a comment. In the library only some 7.4% were active in any assay of this set; here they are far more common. The call rests on the fitted dose curve; in most records, active means well fitted curve in the direction sought with a large enough effect; inconclusive means small, poorly fitted or top-dose-only effect, or another doubt; inactive means no such curve, though single readings can be large; an effect the other way counts as inactive or inconclusive.

SMILES	FLuc modulator	SMN2 splice enh	Rab9 promoter act	ELG1 genotoxic	NPC1 prom act
O=C(O)C(=O)/C(=C\c1cccc(Cl)c1)c1ccc2ccccc2n1	?	11µM	.	?	.
Nc1ccc2nc(-c3ccccc3)sc2c1	0.301µM	0.501µM	/	/	/
O=C(Oc1ccc(OC(=O)C2CCC2)cc1)C1CCC1	?	.	.	.	.
O=C(N=Nc1c(O)[nH]c2ccccc12)c1ccc2c(c1)OCO2	0.6µM	11µM	0.56µM	?	2.2µM
N/C(=N\OC(=O)Cc1cccc2ccccc12)c1ccccn1	?	.	.	?	.
Fc1ccc(N=C2NN=C(c3cc(F)ccc3F)CS2)cc1	24µM	22µM	?	.	.
Cc1ccc(-c2nnc(Nc3ccc4c(c3)OCO4)c3ccccc23)cc1S(=O)(=O)NCCO	15µM	.[1.84 µM]	.	.	.
O=c1nc2sc3ccccc3n2c(=O)n1-c1cccc(Cl)c1	.	/	?	4.61µM	.
COc1ccc(-n2c(-c3ccc(F)cc3)cnc2SCC(=O)NCc2ccco2)cc1	23.9µM	.	.	?	.
O=C(Oc1ccc(/C=N/NC(=O)c2ccccn2)cc1)c1cccc(Br)c1	.	/	3.5µM	16µM	4µM
CC(C)Sc1ccccc1C(=O)Nc1ccc2c(c1)n(C)c(=O)n2C	.	/	.	?	.
COc1cccc(/C=N/NC(=S)Nc2cccc(S(=O)(=O)N(C)C)c2)c1	?	/	.	.	.
NCCCc1ccc2oc3ccccc3c2c1	/	.[9.22 µM]	/	/	/
CCOc1cccc2sc(NN)nc12	?	.	.	.	.
CCc1ccc(Sc2cc(C(=O)NCc3ccccc3OC)c3ccccc3n2)cc1	.	/	/	/	/
O=C1NC(c2ccccc2Br)=N/C1=C\c1ccco1	0.379µM	/	?	?	.
CC(=O)Nc1ccc2nc(-c3ccccn3)[nH]c2c1	19µM	11µM	2.8µM	?	3.5µM
Cc1cccc(-n2c(O)c(C=Nc3cccc(O)c3)c3ccccc3c2=O)n1	.	/	.	.	.
NC(=O)c1ccc(NC(=O)c2ccc3c(c2)OCO3)cc1	4.8µM	13µM	1.6µM	18µM	1.3µM
O=C(NCc1ccccc1Cl)C1CCCN(C(=O)c2cnn(-c3ccccc3)c2-n2cccc2)C1 (stereo unspecified)	.	.	/	/	/
C=CCn1c(C)cc(C(=O)CSc2n[nH]c(N)n2)c1C	19µM	?	.	15µM	.
COc1cccc(CN(C(=O)/C=C/c2ccco2)C2CCS(=O)(=O)C2)c1 (stereo unspecified)	.	/	.	.	.
Cc1sc(NC(=O)c2ccco2)nc1-c1ccc2c(c1)CC(C)N2C(=O)C1CC1 (stereo unspecified)	19µM	.	.	.	.
COc1ccc(Cn2c(=O)c3oc4ccccc4c3n(Cc3ccc(Cl)cc3)c2=O)cc1	.	/	/	/	/
c1ccc(SCc2nc(-c3cccnc3)no2)cc1	11µM	11µM	1.4µM	3.7µM	2µM
SMILES	FLuc modulator	SMN2 splice enh	Rab9 promoter act	ELG1 genotoxic	NPC1 prom act
O=C(N/N=C/C(Cl)=C/c1ccc([N+](=O)[O-])cc1)C(=O)Nc1cccc(C(=O)O)c1	24µM	/	?	?	?
O=C(O)c1ccccc1/C=N/NC(=O)c1cc(-c2ccco2)nc2ccccc12	0.95µM	/	.	.	.
O=C(CS(=O)(=O)c1cccc2nsnc12)Nc1ccc(F)cc1	.	/	/	/	/
O=C(O)c1csc(-c2ccc(Cl)cc2)n1	.	.	.	.	.
CC(C)C[C@H]1CN=C(Nc2ccccc2)N1CC1CCCCCC1	.	/	.	.	.
COC(=O)c1c(C)[nH]c(C(=O)/C=C/c2ccc(C)cc2)c1C	2.13µM	/	.	?	.
COC(=O)c1cc(-c2ccc3c(c2)OCO3)nc2ccccc12	17µM	.	.	.	.
Cc1cc(C(=O)Nc2sc3c(c2C#N)CCCC3)no1	2.4µM	6.3µM	1.6µM	?	3.2µM
Cn1cc(C(=O)N/N=C/c2ccc(Br)c([N+](=O)[O-])c2)c2ccccc21	.	/	.	?	.
CN(C)S(=O)(=O)c1cccc(NC(=O)c2ccc(N3CCCC3=O)cc2)c1	/	/	/	.	/
CCc1cccc(NC(=O)C2CCCN(c3ncnc4onc(-c5ccc(F)cc5)c34)C2)c1 (stereo unspecified)	.	/	/	/	/
COCCCNC(=O)Cn1nnc(-c2ccc(NC(=O)c3ccccc3F)cc2)n1	13µM	?	.	.	.
CC#C[C@@H](CC)c1ccc2ccn(C)c2c1	?	/	.	.	.
COc1ccc(-c2nc3nc(C)cc(Nc4cccc(C(F)(F)F)c4)n3n2)cc1	.	.	.	/	.
Cc1cc(NC(=O)c2cc(CC(C)C)on2)no1	10.7µM	.	.	13µM	.
O=C(NCc1ccccc1)Nc1cccn(Cc2c(F)cccc2Cl)c1=O	13µM	.	.	.	.
CN(C)c1ccc(Nc2nc(N)c3ccccc3n2)cc1	0.19µM	/	0.1µM	?	?
Oc1ccc(Nc2nc(-c3ccc(O)cc3)cs2)cc1	7.6µM	22µM	.	8.2µM	.
O=C(Nc1ccc(Cl)c(Cl)c1)c1ccc2c(c1)OCO2	1.5µM	/	0.56µM	4.6µM	0.79µM
CCOc1c2ccc(C(=O)NCCc3cccs3)cc2nn1CC	23.9µM	14.1µM	3.55µM	?	?
Nc1ccc(-c2nc3cc(N)ccc3s2)cc1	0.675µM	/	0.708µM	2.91µM	0.501µM
O=C(NC(=S)Nc1ccc(N2CCCC2)cc1)c1ccc(F)cc1	.	/	.	.	.
Clc1ccccc1OCc1nnc(-c2ccccc2)o1	10.7µM	15.8µM	3.55µM	?	2.51µM
CC1(C)Cc2c(cnn2-c2ccccc2)C(NC(=O)CCCN2CCCCC2=O)C1 (stereo unspecified)	.	/	.	.	.
Nc1nc(-c2ccc3c(c2)CCCC3)c(CC(=O)O)s1	23.9µM	/	.	.	.
SMILES	FLuc modulator	SMN2 splice enh	Rab9 promoter act	ELG1 genotoxic	NPC1 prom act
OC(COc1ccc(Br)cc1)CN1CCC(Cc2ccccc2)CC1 (stereo unspecified)	.	/	.	.	.
COc1ccc(NC(=O)CCS(=O)(=O)c2ccc3nc(C)sc3c2)cc1Cl	.	/	/	/	/
O=C(CSc1nc(-c2ccc(F)cc2)cc(C(F)(F)F)n1)NCCc1ccccc1	.	.	/	/	/
COc1ccc(CCNC(=O)c2ccc3c(c2)OCCO3)cc1	9.5µM	?	3.2µM	?	?
Nc1nonc1-c1noc(N2CCCCC2)n1	19µM	.	?	?	.
O=S(=O)(c1cccc(-c2nnc(SCc3nc4ccccc4s3)o2)c1)N1CCOCC1	19µM	.	?	.	?
COc1ccc(NC(=O)COC(=O)c2cc(C)oc2C)c([N+](=O)[O-])c1	/	/	.	.	.
O=C(NCCCn1ccnc1)c1cc2ccccc2oc1=O	.	.	.	.	.
CCOC(=O)C1CCC(CN(Cc2ccc(Cl)cc2)S(=O)(=O)c2ccc(F)c(C(=O)Nc3cccc(F)c3)c2)CC1 (stereo unspecified)	.	/	/	/	/

High-throughput results as filed in PubChem.
